# Data reported in PubChem BioAssay.
# The source made the active and inactive calls.
# Columns and labels:
# [1] = test system: XIP peptide (Xip251-270) binding; experiment: XIP fragment 251-270 binding compounds – biochemical, small-molecule microarray, fluorescence 635/667 nm, 0.1 µg/mL protein, primary screen (AID 1182); conditions: fluorescent protein binding, 635 nm, higher = more signal, called active from +8 up or from −8 down
# [2] = test system: XIP peptide (Xip251-270); experiment: compounds binding XIP fragment 251-270 – biochemical, small-molecule microarray, fluorescence 635/667 nm, 0.5 µg/mL protein, primary screen (AID 1183); conditions: fluorescence 635 nm, higher = more signal
# [3] = blood-stage malaria parasite viability loss – strain 3D7, DAPI fluorescence, 100 nL, primary screen (AID 1184);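 also: parasites grown inside human red blood cells in medium with human serum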; conditions: P. falciparum 3D7 growth, 3 d, higher = more signal
# [4] = molecular target: Homeobox protein Hox-A13 (Mus musculus) (UniProt Q62424); experiment: disruptors of Hoxa13 oligonucleotide interaction – biochemical, fluorescence polarization, labeled oligonucleotide, primary screen (AID 1185); conditions: Hoxa13:DNA binding, 15 min, higher = more signal, called active from +8 up or from −8 down
# Chain of Homeobox protein Hox-A13 (Mus musculus) (Q62424 whole entry, looked up): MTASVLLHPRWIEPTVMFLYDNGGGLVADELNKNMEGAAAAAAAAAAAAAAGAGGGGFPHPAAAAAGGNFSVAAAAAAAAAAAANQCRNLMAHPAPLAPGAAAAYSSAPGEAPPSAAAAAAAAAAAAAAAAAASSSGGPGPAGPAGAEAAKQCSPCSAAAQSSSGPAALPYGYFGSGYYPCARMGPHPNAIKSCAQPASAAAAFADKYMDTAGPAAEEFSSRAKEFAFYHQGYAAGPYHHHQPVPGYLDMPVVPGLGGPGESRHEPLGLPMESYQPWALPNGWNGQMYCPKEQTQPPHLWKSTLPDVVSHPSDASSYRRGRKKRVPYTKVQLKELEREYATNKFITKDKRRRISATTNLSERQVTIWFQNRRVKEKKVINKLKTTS
SMILES,composite z-score [1],composite z-score [2],z-score [3],z-score [4]
COc1ccc(COC(=O)NN=C2C[C@@H](O)[C@@H](O)[C@@H]3[C@@H]4C(=O)N(C[C@@H]5CCCO5)C(=O)[C@@H]4CC[C@@H]23)cc1,-0.155 (inactive),0.744,-0.0701,0.903 (inactive)
COC(=O)CC=C[C@@H](C)[C@@H](C=NOC(C)CN1CCCc2nc(C)c(C)cc21)NS(=O)(=O)c1ccc(C)cc1 (stereo partly specified),0.364 (inactive),0.624,0.135,-7.74 (inactive)
CCOC(=O)[C@H](Cc1ccccc1)NC(=O)CCC1CC(OC(=O)NCc2ccc3c(c2)OCO3)CC2(CCCC(COC(=O)NCCOc3ccccc3)O2)O1 (stereo partly specified),-0.125 (inactive),0.565,-1.57,-0.985 (inactive)
CCOC(=O)NN=C1C[C@@H](O)[C@@H](O)[C@@H]2[C@@H]3C(=O)N(C[C@@H]4CCCO4)C(=O)[C@@H]3CC[C@H]12,0.0272 (inactive),0.0356,0.379,0.0129 (inactive)
CC(CCC(=O)OC[C@H]1O[C@H](C#Cc2ccccc2)C=C[C@@H]1Oc1ccc(C)cc1)=NO[C@@H](C)c1cc(-c2c(C)cc(C)cc2C)no1,0.0185 (inactive),-0.333,-1.36,-1.88 (inactive)
O=C1C[C@@H](O)[C@@H](O)[C@@H]2[C@@H]3C(=O)N(Cc4ccccc4)C(=O)[C@@H]3CC[C@H]12,-0.317 (inactive),0.502,-0.331,-1.12 (inactive)
COc1ccc(COC(=O)NN=C2C[C@@H](O)[C@@H](O)[C@@H]3[C@@H]4C(=O)N(C[C@@H]5CCCO5)C(=O)[C@@H]4CC[C@H]23)cc1,-0.0696 (inactive),-0.239,-0.534,0.459 (inactive)
CC(=O)OC[C@H]1O[C@H](CC=NO[C@H](C)c2cn([C@@H]3COC[C@H]3O)nn2)C=C[C@@H]1OC(C)=O,-0.205 (inactive),0.644,-0.0896,0.928 (inactive)
CCOC(=O)[C@H](CC(C)C)NC(=O)CCC1CC(OC(=O)NCc2ccc3c(c2)OCO3)CC2(CCCC(COC(=O)NCCc3ccc(Cl)cc3)O2)O1 (stereo partly specified),-0.0891 (inactive),0.137,-1.66,-6.16 (inactive)
COC(=O)[C@H](C)NC(=O)CCC1CC(OC(=O)NCc2cccc3ccccc23)CC2(CCCC(COC(=O)NCc3cccc(C(F)(F)F)c3)O2)O1 (stereo partly specified),-0.179 (inactive),0.128,-1.74,-4.97 (inactive)
COc1ccc(O[C@H]2C=C[C@@H](c3ccccc3)O[C@@H]2CO)cc1,0.0493 (inactive),0.546,-0.672,-1.6 (inactive)
C[C@@H](c1ccccc1)N1C(=O)[C@H]2[C@H]3[C@H](O)[C@H](O)CC(=NOC[C@@H](O)COCc4ccco4)[C@H]3CC[C@H]2C1=O,0.15 (inactive),0.316,-2.06,-3.21 (inactive)
CC(CCN1CCCc2nc(C)c(C)cc21)=NO[C@@H](C)c1cn([C@H](CO)Cc2ccccc2)nn1,0.51 (inactive),0.244,0.221,-0.829 (inactive)
C[C@@H]1CC[C@H]2C(=O)OC(Cc3ccccc3)CN2[C@H]1c1ccc(Br)cc1 (stereo partly specified),-0.0207 (inactive),0.276,0.695,-3.22 (inactive)
COC(=O)CC=C[C@@H](C)[C@@H](C=NOC[C@@H](C)[C@H](OCc1ccccc1)C(C)C)NS(=O)(=O)c1ccc(C)cc1,0.265 (inactive),-0.0132,-0.192,-4.05 (inactive)
C[C@@H](c1ccccc1)N1C(=O)[C@H]2[C@H]3[C@H](O)[C@H](O)CC(=NOCc4ccccc4)[C@@H]3CC[C@H]2C1=O,0.641 (inactive),0.169,-1.49,-3 (inactive)
COC(=O)CC=C[C@@H](C)[C@@H](C=NOC(C)CN1CCCCc2nc(C)c(C)cc21)NS(=O)(=O)c1ccc(C)cc1 (stereo partly specified),-0.598 (inactive),-0.0903,0.453,-0.327 (inactive)
CC(=O)OC[C@H]1O[C@@H](ON=C2[C@H]3CCn4c(=O)n(-c5ccccc5)c(=O)n4[C@H]3[C@H](O)[C@@H]3O[C@H]23)[C@H](OC(C)=O)[C@@H](OC(C)=O)[C@@H]1OC(C)=O,-0.455 (inactive),0.292,-0.541,-4.07 (inactive)
COC(=O)[C@H](Cc1ccccc1)NC(=O)[C@@H](C)CO,-0.285 (inactive),-0.9,-1.23,1.16 (inactive)
